ssDAF12 agonist: activators of S. stercoralis DAF-12 nuclear receptor; HEK293 ssDAF-12/GRIP1 lit1-tk-luc reporter, luminescence; % of 3 µM dafachronic acid response; activation, % at 6.8 µM; 1% of 370,000 active; AID 652126;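 active = activation above the mean over all tested compounds plus 3 SD, cut at about 0.9% in these data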
hgDAF12 agonist: agonists of H. glycines DAF-12 nuclear receptor | 1.8% of 370,000 active | activation, % at 6.8 µM | AID 687014 | HEK293 GAL4-hgDAF12 UAS-luciferase reporter, agonist luminescence; normalized to butyrate control;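 active = activation above a cutoff set at the mean of all screened compounds plus 3 SD, cut at about 10% in these data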
hcDAF-12 act: activators of H. contortus DAF-12 nuclear receptor. HEK293 hcDAF-12 lit1-tk-luc reporter, luminescence; 0% DMSO, 100% Δ7-dafachronic acid. activation, % at 6.8 µM. 1.4% of 370,000 active;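 active = activation above the mean of all tested compounds plus 3 SD, cut at about 5.5% in these data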
AHR act: activators of human aryl hydrocarbon receptor. AHR-responsive luciferase reporter cells, luminescence. 2.5% of 320,000 active. P35869. AID 2796. activation, % at 5 µM; in the data active = activation above about 47%
DAX1 inh-1: DAX1 (NR0B1) inhibition, primary screen. HEK293T StAR-luciferase reporter, SF-1/DAX-1 repression relief. inhibition, % at 6.8 µM. 1.1% of 370,000 active. AID 652010;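 active = inhibition above the mean over all tested compounds plus 3 SD, cut at about 3.6% in these data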;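 note: higher inhibition means more luminescence from relief of DAX-1 repression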
DAX1 inh-2: inhibits human nuclear receptor DAX1. P51843. HEK293 Gal4-DAX1 luciferase reporter, luminescence. inhibition, % at 6.75 µM. 0.99% of 340,000 active. AID 504766;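 active = inhibition above the mean over all tested compounds plus 3 SD, cut at about 4.2% in these data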;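 note: inhibition shows as a rise in luminescence from relieved DAX1 repression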
Target sequence (P51843 207-470 limits assumed): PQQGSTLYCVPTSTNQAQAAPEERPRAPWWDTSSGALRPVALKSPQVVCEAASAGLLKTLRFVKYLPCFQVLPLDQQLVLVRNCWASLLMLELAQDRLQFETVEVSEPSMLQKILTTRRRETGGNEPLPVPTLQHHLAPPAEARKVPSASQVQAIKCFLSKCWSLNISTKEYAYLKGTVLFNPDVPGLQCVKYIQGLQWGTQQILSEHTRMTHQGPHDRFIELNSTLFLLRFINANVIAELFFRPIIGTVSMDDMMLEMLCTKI
DAX1 inh confirm: confirmation of human DAX1 (NR0B1) inhibitors; shares compounds with DAX1 inh-1; HEK293T StAR-promoter luciferase reporter, SF-1/DAX-1 repression; inhibition, % at 6.8 µM; 87% of 2,400 active;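 active = inhibition above the average of every tested compound plus 3 SD, cut at about 3.8% in these data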;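 note: active compounds raise luminescence by relieving repression of the StAR reporter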
Target sequence (P51843 whole entry, looked up): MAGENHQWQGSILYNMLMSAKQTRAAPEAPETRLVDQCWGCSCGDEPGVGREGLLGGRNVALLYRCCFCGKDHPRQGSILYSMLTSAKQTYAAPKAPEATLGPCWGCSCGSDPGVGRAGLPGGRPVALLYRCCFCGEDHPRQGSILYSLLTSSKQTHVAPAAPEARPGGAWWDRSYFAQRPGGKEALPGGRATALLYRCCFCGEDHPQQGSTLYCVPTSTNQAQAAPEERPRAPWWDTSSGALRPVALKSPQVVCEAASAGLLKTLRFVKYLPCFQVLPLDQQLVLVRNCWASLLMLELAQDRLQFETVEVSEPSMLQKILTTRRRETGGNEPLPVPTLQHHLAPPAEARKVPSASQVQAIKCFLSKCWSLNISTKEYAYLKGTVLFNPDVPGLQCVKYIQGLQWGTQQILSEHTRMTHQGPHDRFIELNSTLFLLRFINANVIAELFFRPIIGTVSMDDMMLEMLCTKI
SF1 mutant ctr: nonselective inhibitor or artifact in SF-1 mutant DAX1 counter-screen. shares compounds with DAX1 inh-1. HEK293 StAR-luciferase, SF-1 AF2 mutant, luminescence. inhibition, % at 6.8 µM. 78% of 2,400 active;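 active = inhibition above the mean of all tested compounds plus 3 SD, cut at about 3% in these data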
LXRb hcDAF ctr: activates human LXR-beta, counter-screen for hcDAF-12 agonists; shares compounds with hcDAF-12 act; HEK293 Gal4-LXR tk-luc reporter, luminescence, 24 h; normalized: DMSO 0%, positive control 100%; 3,400 tested, under 10 active; activation, % at 6.8 µM; AID 743027;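 active = mean percent activation of the reporter above a cutoff set as the average over tested compounds plus their standard deviation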
hcDAF12 conf: hcDAF-12 agonism, confirmation assay. AID 743032. shares compounds with hcDAF-12 act. 61% of 3,400 active. HEK293 hcDAF-12 lit1-tk-luc reporter, luminescence; % of Δ7-dafachronic acid response. activation, % at 6.8 µM;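 active = mean activation across triplicate tests above the threshold derived from the earlier primary screen, cut at about 5.5% in these data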
hgDAF12 ag: hgDAF-12 agonism, confirmation assay. activation, % at 6.8 µM. HEK293 GAL4-hgDAF12 luciferase reporter, agonist mode; percent of butyrate response. shares compounds with hgDAF12 agonist. 80% of 3,300 active;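 active = mean activation over triplicate wells above the hit cutoff derived from the earlier primary screen, cut at about 11% in these data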
LXRb DAF12 ctr: activates human LXR-beta, counter-screen for DAF-12 agonists; shares compounds with hgDAF12 agonist; HEK293 Gal4-LXR luciferase reporter, 24 h; activation, % at 6.8 µM; 3,300 tested, under 10 active;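 active = mean activation of the triplicate above a set limit carried over from the primary screen, none filed active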
A number is an active result; 0 = inactive; - = no result given; ! = a repeat was not active. Sampled rows, rich in hits. Any-hit rate of the full collection: about 5.7%.

SMILES | ssDAF12 agonist | hgDAF12 agonist | hcDAF-12 act | AHR act | DAX1 inh-1 | DAX1 inh-2 | DAX1 inh confirm | SF1 mutant ctr | LXRb hcDAF ctr | hcDAF12 conf | hgDAF12 ag | LXRb DAF12 ctr
Cc1ccc2nc(-c3ccccc3N)[nH]c2c1 | 0 | 22 | 9.2 | 0 | 5.1 | 0 | 14 | 5.9 | 0 | 10.0 | 19 | 0
Cc1cc(-c2nc3ccccc3[nH]2)ccc1N | 1.2 | 15 | 6.4 | 0 | 8.0 | 0 | 14 | 7.2 | - | - | 17 | 0
C/C(=N/NC(=O)c1cnccn1)c1ccncc1 | 0 | 0 | 0 | 0 | 0 | 0 | - | - | - | - | - | -
CC1=CC(C)(C(Cl)(Cl)Cl)C(C)=CC1=NO (stereo not given) | 0 | 0 | 0 | - | 0 | 0 | - | - | - | - | - | -
O[C@@H]1CN(Cc2ccc(-n3cccn3)cc2)CC[C@H]1N1CCN(c2ccccc2F)CC1 | 0 | 0 | 0 | 0 | 0 | 0 | - | - | - | - | - | -
Cc1ccsc1/C=N/Nc1cccc(C(=O)O)c1 | 0 | 17 | 10 | 0 | 11 | 0 | 19 | 11 | 0 | 19 | - | -
O=C(Nc1cccc(Br)c1)c1cc2ccccc2o1 | 0 | 26 | 9.1 | 0 | 5.1 | 4.3 | 12 | 7.0 | 0 | 5.9 | 21 | 0
CN(Cc1c(C(=O)N2CCCCCCC2)nc2ccc(Cl)cn12)C1CCOC1 (stereo not given) | 0 | 0 | 0 | - | 0 | 0 | - | - | - | - | - | -
Cc1cc(C)cc(NC(=O)/C=C/c2ccc([N+](=O)[O-])s2)c1 | 0 | 0 | 0 | 0 | 0 | 0 | - | - | - | - | - | -
NC(=O)C1CC(=O)N(c2ccc(OCc3ccc(Cl)c(Cl)c3)cc2)C1 (stereo not given) | 0 | 24.7 | 5.8 | - | 10.2 | 4.5 | 14.7 | 9.3 | - | - | 15.8 | 0
O=Nc1c2cc(-c3ccccc3)[nH]nc-2c2ccccc12 | 2.7 | 23 | 20 | - | 5.8 | 0 | 5.4 | 0 | 0 | 19 | 12 | 0
COc1ccc(NC(=O)c2nc3ccccc3s2)cc1 | 2.5 | 0 | 17 | 0 | 5.0 | 0 | 13 | 8.2 | 0 | 15 | - | -
Cc1ccc(NC(=S)c2ccc(N(C)C)cc2)cc1 | 0 | 14 | 0 | 0 | 5.6 | 0 | 13 | 7.8 | - | - | 17 | 0
Cc1noc(NS(=O)(=O)c2ccc(N/C=C/C(=O)c3ccc(F)cc3)cc2)c1C | 0 | 0 | 0 | 0 | 0 | 0 | - | - | - | - | - | -
Cc1ccc2oc(/N=C(\N)NC(=O)C(C)(C)C)nc2c1 | 0 | 0 | 0 | 0 | 0 | 0 | - | - | - | - | - | -
Cc1c(C(=O)NC2CCOC2)oc2c(F)cccc12 (stereo not given) | 0 | 14.5 | 0 | 79.1 | 5.7 | 0 | 6.4 | 3.3 | - | - | 12.8 | 0
COc1ccc(S(=O)(=O)N(C)CC(=O)NC2CC2)cc1 | 0 | 0 | 0 | 0 | 0 | 0 | - | - | - | - | - | -
CCOC(=O)Cn1nc(C)c(NC(=O)COc2ccc(OC)cc2)c1C | 0 | 0 | 0 | 0 | 0 | 0 | - | - | - | - | - | -
COC(=O)C1=C(C)N(C)C(=NCc2cc(OC)c(OC)c(OC)c2)NC1c1cccc(C(F)(F)F)c1 (stereo not given) | 0 | 0 | 0 | - | 0 | - | - | - | - | - | - | -
COC(=O)c1ccc(-c2nc3ccccc3[nH]2)cc1 | 0 | 15 | 0 | 0 | 5.3 | 0 | 18 | 9.4 | - | - | 13 | 0
C/C(=N\NC(=O)c1ccoc1C)c1cccnc1 | 0 | 14.2 | 0 | 0 | 5.5 | 0 | 0 | 0 | - | - | 0 | 0
COc1ccc(OC)c(CNC(=O)CCc2cn(C)c3ccccc23)c1 | 0 | 0 | 0 | 0 | 0 | 0 | - | - | - | - | - | -
CCc1sc(C(=O)N2CCc3ccccc32)cc1C | 3.5 | 33 | 10 | 0 | 6.3 | 0 | 11 | 6.6 | 0 | 7.2 | 21 | 0
O=C(Nc1nc(-c2nc3ccccc3s2)cs1)C1CC1 | 0 | 23 | 0 | 0 | 8.8 | 0 | 13 | 6.4 | - | - | 15 | 0
CCN(CC)C(=O)[C@H]1C[C@@H]2[C@H](C[C@@H](c3ccccc3)[C@H]1C)N(c1ccc(F)cc1)C(=O)N2C/C=C(\C)CCC=C(C)C | 0 | 0 | 0 | - | 0 | - | - | - | - | - | - | -
SMILES | ssDAF12 agonist | hgDAF12 agonist | hcDAF-12 act | AHR act | DAX1 inh-1 | DAX1 inh-2 | DAX1 inh confirm | SF1 mutant ctr | LXRb hcDAF ctr | hcDAF12 conf | hgDAF12 ag | LXRb DAF12 ctr
COCCNC(=O)C(c1ccc(O)cc1)N(Cc1ccccc1)C(=O)CCC(=O)Nc1nccs1 (stereo not given) | 0 | 0 | 0 | 0 | 0 | 0 | - | - | - | - | - | -
c1ccc(-c2csc(CN3CCCCC3)n2)cc1 | 0.9 | 19.4 | 7.1 | - | 5.3 | 0 | 8.2 | 4.8 | 0 | 9.2 | 18.4 | 0
c1ccc2oc(-c3csc(N4CCOCC4)n3)cc2c1 | 0 | 18.0 | 9.3 | 0 | 7.7 | 0 | 11.2 | 3.2 | 0 | 7.8 | 15.4 | 0
CC1OC(Nc2ccc(N=Nc3ccccc3)cc2)C(O)C(O)C1O (stereo not given) | 0 | 0 | 0 | 0 | 0 | 0 | - | - | - | - | - | -
Cc1cccc(NC(=O)c2ccc3ccccc3n2)c1C | 2.8 | 17.2 | 22.7 | 57.5 | 6.4 | 0 | 11.1 | 7.5 | 0 | 18.8 | 25.4 | 0
Cc1ccc(NC(=O)c2cc(Cl)nc3ccccc23)cc1 | 0 | 0 | 0 | 0 | 0 | 0 | - | - | - | - | - | -
CC(=O)N/N=C(/C)c1ccc(NC(=O)c2csc(C)c2C)cc1 | 0 | 17.0 | 5.8 | 0 | 12.8 | 0 | 9.4 | 4.7 | - | - | 15.9 | 0
CC(NCCC1(Cc2ccccc2Cl)CCOC(C)(C)C1)c1cccs1 (stereo not given) | 0 | 0 | 0 | 0 | 0 | 0 | - | - | - | - | - | -
Cc1ccc(N=C2S/C(=C\c3cn(CC(=O)O)c4ccccc34)C(=O)N2C)cc1 | 0 | 0 | 0 | 0 | 0 | 0 | - | - | - | - | - | -
O=C(Nc1ccccc1O)c1ccc(NC(=O)C2CC2)cc1 | 0 | 62 | 9.8 | 0 | 42 | 9.5 | 46 | 22 | 0 | 7.9 | 69 | 0
O=C1O[C@@H](c2ccccc2)C[C@@H](O)[C@H](O)CCCCc2ccccc21 | 0 | 0 | 0 | - | 0 | - | - | - | - | - | - | -
O=C(/C=C\Nc1ccccc1Br)c1ccc2c(c1)OCO2 | 0 | 17 | 9.4 | 0 | 5.3 | 0 | 9.6 | 0 | 0 | 17 | 16 | 0
CC(C)Oc1cccc(C(=O)NC2=NCCS2)c1 | 0 | 14.7 | 0 | 0 | 5.0 | 0 | 5.9 | 4.1 | - | - | 10.6 | 0

Compound activity (PubChem BioAssay)
